Source: PubChem BioAssay (NCATS)
A number with no mark means an inactive call. Calls follow the shape of the dose curve; as a rule, active = well fitted curve in the direction sought with a large enough effect; inactive = no such curve, though single readings can be large or run the other way.

Each compound was assayed against Alpha-galactosidase (Coffea arabica) (UniProt Q42656) (assay: Counterscreen for Glucocerebrosidase Inhibitors: qHTS Assay for Coffee Bean alpha-Galactosidase at pH 5.9 (AID 998;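 also: plate controls were uninhibited enzyme for no effect and no-enzyme basal signal for full effect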)). Settings: coffee bean alpha-galactosidase enzyme assay; series mostly up to 76.9 µM; activity, negative = inhibition: at the top concentration.
Sequence of Alpha-galactosidase (Coffea arabica) (Q42656 whole entry, looked up): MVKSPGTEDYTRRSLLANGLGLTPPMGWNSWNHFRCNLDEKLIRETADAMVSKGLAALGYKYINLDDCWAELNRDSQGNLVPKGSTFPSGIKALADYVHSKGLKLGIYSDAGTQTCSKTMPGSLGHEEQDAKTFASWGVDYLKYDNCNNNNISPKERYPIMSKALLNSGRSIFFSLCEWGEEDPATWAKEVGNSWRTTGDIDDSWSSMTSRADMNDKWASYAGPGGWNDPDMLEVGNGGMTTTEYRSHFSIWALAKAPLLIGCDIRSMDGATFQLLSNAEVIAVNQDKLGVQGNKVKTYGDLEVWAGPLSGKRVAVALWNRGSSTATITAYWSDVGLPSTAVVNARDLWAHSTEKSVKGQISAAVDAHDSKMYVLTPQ
Source text: NIH Chemical Genomics Center [NCGC]
NIH Molecular Libraries Screening Centers Network [MLSCN]
PI Name: Zheng, Wei [NIH]
Alpha-galactosidase is a homodimeric glycoprotein that hydrolyzes the terminal alpha-galactosyl moieties from glycolipids and glycoproteins. Deficiency of this enzyme results in Fabry Disease with progressive accumulation of globotriaosylceramide and other glycosphingolipids in vascular endothelial cells that causes renal failure, myocardial infarction and stroke, and premature death in patients. It has reported that the improper folding and trafficking of alpha-galactosidase resulted from the genetic mutations may account for a significant numbers of Fabry patients. […] We optimized this coffee bean alpha-galactosidase assay in 1536-well plate format as a counter-screen assay for identifying the selective small molecule inhibitors of other lysosomal enzymes.
NCGC Assay Protocol Summary:
This is a fluorogenic enzyme assay with 4-Methylumbelliferyl alpha-D-galactopyranoside as the substrate and green coffee bean […] (from Sigma-Aldrich) as the enzyme preparation. Upon the hydrolysis of this fluorogenic substrate, the resulting product, […]. 4-Methyllumbelliferone, can be excited at 365 nm and emits at 440 nm which can be detected by a standard fluorescence plate reader. Data were normalized to the controls for basal activity (without enzyme) and 100% activity (with enzyme). In the AC50 values were determined from concentration-response data modeled with the standard Hill equation.
Assay buffer: 50 mM citric acid, 0.005% Tween-20, pH 5.9. (pH 5.9 is an optimal condition for this enzyme assay.)
1536-well assay protocol for the coffee bean alpha-galactosidase:
(1) Add 2 ul/well of enzyme (2 nM final)
(2) Add 23 nL compounds in DMSO solution. The final titration was 0.7 nM to 77 uM.
(3) Add 1 ul of substrate (80 uM final)
(4) Incubate at room temperature for 20 min.
(5) Add 2 ul stop solution (1M NaOH and 1M Glycine mixture, pH 10)
(6) Detect the assay plate in a ViewLux plate reader (PerkinElmer) with Ex=365 nm and Em=440nm.
Keywords: Alpha-galactosidase, Fabry Disease, pharmacological chaperone, chaperone therapy, high throughput screening, alpha-galactosidase inhibitor, MLSMR, MLSCN, NIH Roadmap, qHTS and NCGC
For `COC(=O)c1c(C)[nH]c(C)c1C(=O)c1ccccc1Cc1ccccc1`, the “activity, negative = inhibition” value was -6.76%.
With `N#C/C(=C\c1ccc(O)c(O)c1)C(=O)NCCCc1ccccc1` the “activity, negative = inhibition” value was -3.03%.
In the case of `CN1[C@@H]2CC[C@H]1CC(O[C@@H](c1ccccc1)c1ccc(Cl)cc1)C2` (stereo not given in full), the “activity, negative = inhibition” value was -5.26%.
With `NC(N)=NC(N)=Nc1cccc(Cl)c1` the “activity, negative = inhibition” value was 0.234%.
`N#C/C(=C\c1ccc(O)c(O)c1)C(=O)Nc1ccccc1` was tested, and the “activity, negative = inhibition” value was -1.51%.
`NC(=NCc1ccccc1)NC(=O)c1nc(Cl)c(N)nc1N` was tested, and the “activity, negative = inhibition” value was -3.57%.
In the case of `Nc1ccc(-c2nc3ccc(-c4nc5ccc(N)cc5[nH]4)cc3[nH]2)cc1`, the “activity, negative = inhibition” value was -7.69%.
For `COc1cccc(-c2cc(=O)c3ccccc3o2)c1N`, the “activity, negative = inhibition” value was -0.328%.
In the case of `O=c1onc2n1-c1cc(Br)ccc1OC2`, the “activity, negative = inhibition” value was -0.12%.
With `COc1ccc(CCN(C)CCc2ccc(OC)c(OC)c2)cc1OC` the “activity, negative = inhibition” value was -1.23%.
With `O=C(O)Cc1c[nH]c2ccc(O)cc12` the “activity, negative = inhibition” value was -2.24%.
`C[N+]1(CCCCC[N+]2(C)CCCC2)CCCC1` was tested, and the “activity, negative = inhibition” value was -1.25%.
With `O=C(O)c1cccnc1C(=O)O` the “activity, negative = inhibition” value was 0.668%.
For `O=C(O)C1=CC(=C(c2ccc(O)c(C(=O)O)c2)c2ccc(O)c(C(=O)O)c2)C=CC1=O`, the “activity, negative = inhibition” value was 1.68%.
With `O=C(O)c1cc(=O)c2c(Cl)cc(Cl)cc2[nH]1` the “activity, negative = inhibition” value was 2.54%.
In the case of `CCn1c(=O)[nH]c2cc(Cl)c(Cl)cc21`, the “activity, negative = inhibition” value was 0.806%.
With `c1ccc(CN2CCC3(CCCc4ccccc43)CC2)cc1` the “activity, negative = inhibition” value was -5.27%.
For `C[C@H](N)Cc1c[nH]c2ccc(O)cc12`, the “activity, negative = inhibition” value was -0.791%.
In the case of `O=C1c2ccccc2-c2n[nH]c3cccc1c23`, the “activity, negative = inhibition” value was -3.95%.
In the case of `OC1(c2ccc(Cl)cc2)CCN(Cc2c[nH]c3ccccc23)CC1`, the “activity, negative = inhibition” value was -5.48%.
`CC(C)COC(=O)OCN1C(=O)CN(CCN2CC(=O)N(COC(=O)OCC(C)C)C(=O)C2)CC1=O` was tested, and the “activity, negative = inhibition” value was -1.17%.
For `NCCCCC(=O)O`, the “activity, negative = inhibition” value was -0.675%.
With `NC(=O)c1cccc(N)c1` the “activity, negative = inhibition” value was -0.601%.
For `CC(=O)N[C@@H](Cc1c[nH]c2ccccc12)C(=O)OCc1cc(C(F)(F)F)cc(C(F)(F)F)c1`, the “activity, negative = inhibition” value was -9.53%.
With `CCCOC(=O)c1c(-c2ccccc2)nc(CC)c(C(=O)SCC)c1CCC` the “activity, negative = inhibition” value was -4.78%.
`C[N+](C)(C)CCO` was tested, and the “activity, negative = inhibition” value was -0.0537%.
`C=C(C)[C@H]1CN[C@H](C(=O)O)[C@@H]1CC(=O)O` was tested, and the “activity, negative = inhibition” value was -2.74%.
In the case of `COc1ccc(-c2ccc(N)[n+](CCCC(=O)O)n2)cc1`, the “activity, negative = inhibition” value was 0.379%.
With `CCN1/C(=C/C(C)=O)Sc2ccc(OC)cc21` the “activity, negative = inhibition” value was -10.3%.
`c1ccc(-c2ccccn2)nc1` was tested, and the “activity, negative = inhibition” value was 1.22%.
For `CCCCCCN(CCCCCC)C(=O)Cc1c(-c2ccc(F)cc2)[nH]c2ccccc12`, the “activity, negative = inhibition” value was -12%.
`CC[C@@H]1Cc2cc(O)ccc2C2=C1c1ccc(O)cc1C[C@H]2CC` was tested, and the “activity, negative = inhibition” value was 10%.
With `CCCCCCCCCCCCCCC[C@H](O)[C@H](N)CO` the “activity, negative = inhibition” value was -1.84%.
`CC1(C)CCC2=C(O1)c1ccccc1C(=O)C2=O` was tested, and the “activity, negative = inhibition” value was -4.66%.
With `CNc1ccc2oc(C[C@H]3O[C@]4(CC[C@H]3C)O[C@H]([C@H](C)C(=O)c3ccc[nH]3)[C@H](C)C[C@H]4C)nc2c1C(=O)O` the “activity, negative = inhibition” value was -7.15%.
With `Cn1c(=O)c2[nH]c(-c3ccccc3)nc2n(C)c1=O` the “activity, negative = inhibition” value was 3.55%.
`N=C(N)SCCc1cnc[nH]1` was tested, and the “activity, negative = inhibition” value was -1.08%.
`N=C(N)SCCN` was tested, and the “activity, negative = inhibition” value was -0.888%.
In the case of `O=c1cc(-c2ccc(O)cc2)oc2cc(O)cc(O)c12`, the “activity, negative = inhibition” value was -8.26%.
In the case of `N[C@@H](Cc1cnc[nH]1)C(=O)O`, the “activity, negative = inhibition” value was -1.18%.
